Compounds without any hit were thinned out: in the full panel of roughly 79,000, 15% have a hit. A number with no mark means an inactive call. Activity calls are given as the source filed them. Cut-off read from the data, not from the text of the source: active = growth inhibition above about 70%; inactive = the rest. Where a SMILES comes first, the peptide text is derived from it. [ ]: non-standard residue; d: D form. The star is where a group is joined. ξ: configuration not given here. ξE = NC(CCC(=O)O)C(=O)O; Cbz = O=C(OCc1ccccc1)*

Assay [1] can be described thus: NCI Yeast Anticancer Drug Screen. Data for the rad50 strain (AID 155).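 Note: 0% = growth of vehicle-only cultures of the same strain.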 Conditions: S. cerevisiae rad50 strain growth inhibition; at 50.0 µM; hits give high values. The method, boiled down:
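Cells are treated with compound, grown, and their growth is then scored against vehicle-only cultures of the same repair-deficient yeast strain.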

Assay [2] can be described thus: NCI Yeast Anticancer Drug Screen. Data for the mec2-1 strain (AID 157). Particulars: S. cerevisiae mec2-1 strain, at 50.0 µM, hits give high values. The method, boiled down:
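Mutant yeast (mec2-1) grown with compound; growth inhibition relative to vehicle control reported.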

Assay [3] can be described thus: NCI Yeast Anticancer Drug Screen. Data for the sgs1 mgt1 strain (AID 161).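 Note: 0% = growth of cultures given vehicle only.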 Conditions: S. cerevisiae sgs1 mgt1 strain, at 50.0 µM, hits give high values. The method, boiled down:
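Percent growth inhibition was derived by comparing compound-exposed mutant yeast with vehicle-exposed cultures. The strain carries alterations in DNA damage repair.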

Assay [4] is described as follows: NCI Yeast Anticancer Drug Screen. Data for the cln2 rad14 strain (AID 165).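 Note: 0% = growth equal to vehicle treated cultures.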 Particulars: S. cerevisiae cln2 rad14 strain, at 50.0 µM, hits give high values. The method, boiled down:
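Readout is yeast growth inhibition versus vehicle-treated controls, using a strain with cln2 and rad14 alterations exposed to compound.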

Assay [5] in a line: NCI Yeast Anticancer Drug Screen. Data for the bub3 strain (AID 167). Conditions: S. cerevisiae bub3 mutant strain, at 50.0 µM, hits give high values. The method, boiled down:
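Part of a panel of yeast mutants defective in DNA damage repair or cell cycle regulation. Each strain is grown with compound, and inhibition is calculated relative to solvent-treated cultures.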

Assay [6] is described as follows: NCI Yeast Anticancer Drug Screen. Data for the mlh1 rad18 strain (AID 175). Conditions: S. cerevisiae mlh1 rad18 strain growth inhibition; at 50.0 µM; hits give high values. The method, boiled down:
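Genetically defined yeast (DNA repair-deficient) exposed to compounds; growth inhibition determined relative to vehicle.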

On to `Nc1cc(=O)c2n[nH]nc2[nH]1`, for which the growth inhibition was -29.9% in assay [1]; 0.7% in assay [2]; -17.1% in assay [3]; -21.6% in assay [4]; -14.3% in assay [5]; -16.9% in assay [6].
Regarding `Cc1ccc(S(=O)(=O)NN(C)C(=O)c2ccccc2)cc1`, the growth inhibition in assay [1] was -5.95%; in assay [2] it was -0.75%; in assay [3] it was 3.05%; in assay [4], -25.2%; in assay [5] it was 22.8%; in assay [6] it was -9.05%.
Take `O=C(NC(CSC(=O)c1ccccc1)C(=O)O)c1ccccc1` (configuration not stated): the growth inhibition is 3.2% in assay [1]; -8.5% in assay [2]; -2.6% in assay [3]; -22.1% in assay [4]; 6.8% in assay [5]; 7.45% in assay [6].
As for `Cc1ccc(S(=O)(=O)N2N=C(c3ccccc3)CC2c2ccccc2)cc1` (configuration not stated), the growth inhibition is 83.1% (active) in assay [1]; 87.1% (active) in assay [2]; 88.4% (active) in assay [3]; 81% (active) in assay [4]; 82% (active) in assay [5]; 91% (active) in assay [6].
Regarding `Cc1nn(C)c(=O)c2nn(-c3ccccc3)c(C)c12`, the growth inhibition in assay [1] is 19.6%; in assay [2], 3.4%; in assay [3] it was 14.8%; in assay [4], 14.3%; in assay [5], 20.8%; in assay [6], 1.25%.
Regarding `Cc1nc(C)c(C(=O)NNC(N)=S)cc1C(=O)NNC(N)=S`, the growth inhibition in assay [1] was -10.2%; in assay [2], -16.6%; in assay [3], 0.95%; in assay [4], -5.6%; in assay [5], -27.6%; in assay [6], -8.9%.
As for `C1=CC(=C(c2ccccc2)c2ccccc2)C=C1`, the growth inhibition in assay [1] is -17.1%; in assay [2], -16.9%; in assay [3], -4.5%; in assay [4], -19.2%; in assay [5], -2.75%; in assay [6], -1.9%.
Regarding `COc1c(OC2OC(CO)C(O)C(O)C2O)cc2c(c1OC)-c1ccc(OC)c(=O)cc1C(NC(C)=O)CC2` (configuration not stated), the growth inhibition is 13.8% in assay [1]; 8.75% in assay [2]; 10.8% in assay [3]; 11.7% in assay [4]; 19% in assay [5]; 20.4% in assay [6].
On to `CC/C=C(C)/C=N\NC(=O)c1ccc[n+](C)c1`, for which the growth inhibition was 21.8% in assay [1]; 12.6% in assay [2]; 17.6% in assay [3]; 23.6% in assay [4]; -3.9% in assay [5]; 2.55% in assay [6].
Consider `COC(=O)Cc1cccnc1`, for which the growth inhibition in assay [1] is -3.3%; in assay [2], -6.85%; in assay [3], -11.3%; in assay [4], -0.55%; in assay [5] it was 0.05%; in assay [6], 12.7%.
In the case of `CCOC(=O)c1nc(SC)sc1NC(=O)c1ccc([N+](=O)[O-])cc1`, the growth inhibition in assay [1] was -11%; in assay [2], -24.8%; in assay [3], -30.8%; in assay [4], 27.1%; in assay [5], -14.7%; in assay [6] it was -21.6%.
Turning to `FCCN(CCF)Cc1ccc2c(c1)OCO2`, the growth inhibition in assay [1] is -4.8%; in assay [2], -12.3%; in assay [3] it was 2.05%; in assay [4] it was -63.1%; in assay [5], -3.1%; in assay [6], -7.4%.
`Cc1c(O)ccc2c(O)c(NC(=O)c3ccc4c(c3)CCC(C)(C)O4)c(=O)oc12`: the growth inhibition in assay [1] was 4.95%; in assay [2] it was -22.9%; in assay [3], 7.95%; in assay [4] it was -95.5%; in assay [5] it was -21.5%; in assay [6] it was 21.1%.
In the case of `CCOC(=O)/C(Cc1cc(=O)n(C)c2ccccc12)=N\Nc1ccccc1`, the growth inhibition is 2.85% in assay [1]; -12.2% in assay [2]; 2.6% in assay [3]; -4.6% in assay [4]; 10.6% in assay [5]; -6.75% in assay [6].
In the case of `COc1ccc(/C=N/N=C/c2ccc(OC)cc2)cc1`, the growth inhibition is 22.3% in assay [1]; 0.7% in assay [2]; -14.1% in assay [3]; -34.5% in assay [4]; -19.8% in assay [5]; 17.8% in assay [6].
With `CCCCSCCOC(=O)Nc1ccc(Cl)cc1`, the growth inhibition in assay [1] was 98.8% (active); in assay [2], 99.3% (active); in assay [3], 98% (active); in assay [4] it was 95.7% (active); in assay [5] it was 99.3% (active); in assay [6] it was 98.8% (active).
With `CC(C)(N)CNCCO`, the growth inhibition in assay [1] was -3.25%; in assay [2], 2.05%; in assay [3], -8.9%; in assay [4] it was -18.1%; in assay [5] it was -1.7%; in assay [6], 0.4%.
In the case of `CN(C=O)C1CCC2C3CC=C4CC(OC=O)CCC4(C)C3CCC21C` (configuration not stated), the growth inhibition in assay [1] was 1.35%; in assay [2], 11.3%; in assay [3], 3.85%; in assay [4] it was 5.95%; in assay [5], -2.9%; in assay [6], -2%.
For `CC(=O)Nc1c(C)ncn(-c2ccccc2)c1=O`, the growth inhibition in assay [1] was -36.9%; in assay [2], -19.9%; in assay [3] it was -2.95%; in assay [4] it was -28.4%; in assay [5], -2.75%; in assay [6] it was -11.2%.
As to `N/N=C1\C(Cl)=C(Cl)c2ccccc21`, the growth inhibition is 6.65% in assay [1]; -6.35% in assay [2]; 10.2% in assay [3]; -11.8% in assay [4]; 2.95% in assay [5]; 8.3% in assay [6].
Regarding `Cc1cc(S(=O)(=O)O)cc(Cl)c1N`, the growth inhibition was -11.3% in assay [1]; -27.9% in assay [2]; -0.85% in assay [3]; -0.5% in assay [4]; -23.8% in assay [5]; -9.4% in assay [6].
As for `O=C(O)CCC(NC(=O)OCc1ccccc1)C(=O)NCC(=O)O` (configuration not stated) (Cbz-[ξE]-Gly-OH), the growth inhibition in assay [1] was 12.3%; in assay [2] it was 2.85%; in assay [3], 0.35%; in assay [4], 46.8%; in assay [5], 3.15%; in assay [6], -6.5%.
Regarding `Cc1ccc(C(=O)Nc2ccc(CP(=O)(O)O)cc2CP(=O)(O)O)cc1NC(=O)Nc1cc(C(=O)Nc2ccc(CP(=O)(O)O)cc2CP(=O)(O)O)ccc1C`, the growth inhibition in assay [1] was -10.8%; in assay [2] it was -5.45%; in assay [3], -12.1%; in assay [4] it was -0.25%; in assay [5], 0.4%; in assay [6], 9.65%.
As for `OCc1nc2ccccc2[nH]1`, the growth inhibition in assay [1] was 5.6%; in assay [2], -4.5%; in assay [3], -3.55%; in assay [4], -27.2%; in assay [5], 14.1%; in assay [6], 3.3%.
In the case of `O=C(Oc1ccc([N+](=O)[O-])cc1)C(CSC(c1ccccc1)(c1ccccc1)c1ccccc1)N1C(=O)c2ccccc2C1=O` (configuration not stated), the growth inhibition in assay [1] was 61.8%; in assay [2] it was 46.7%; in assay [3], 44.5%; in assay [4], 58.7%; in assay [5], 31.9%; in assay [6] it was 52.8%.
Regarding `C/[N+]([O-])=C/c1ncc([N+](=O)[O-])n1CCO`, the growth inhibition in assay [1] is 4.05%; in assay [2], 5.9%; in assay [3] it was 7.95%; in assay [4], 25.1%; in assay [5] it was -3.5%; in assay [6], 25.6%.
As for `CC(=O)/C(=C\c1ccc(/C=C(\C(C)=O)C(=O)CCN(C)C)cc1)C(=O)CCN(C)C`, the growth inhibition in assay [1] is 38.6%; in assay [2], 58.5%; in assay [3], 7.05%; in assay [4] it was 5%; in assay [5] it was 5.65%; in assay [6], -19.6%.
On to `CNC(=O)c1ccc(C(=O)NC)cc1`, for which the growth inhibition is -19.1% in assay [1]; -26.1% in assay [2]; -42.9% in assay [3]; 3.95% in assay [4]; -41.9% in assay [5]; -1.75% in assay [6].
Consider `Cn1c(=O)c2c(n(C)c1=O)n1c(=O)c3ccccc3nc1n2C`, for which the growth inhibition in assay [1] is 12.9%; in assay [2], 2.3%; in assay [3] it was -15.6%; in assay [4], -7.1%; in assay [5], -7.3%; in assay [6], -6.55%.
As to `OC1C(O)C2OC(c3ccccc3)OC2C2OC(c3ccccc3)OC12` (configuration not stated), the growth inhibition was 7.1% in assay [1]; -4.85% in assay [2]; 0.95% in assay [3]; 0.1% in assay [4]; -15.4% in assay [5]; -2.35% in assay [6].
Take `O=C(O)c1cc(-c2ccccc2)nc2cc(Cl)ccc12`: the growth inhibition in assay [1] was 29.9%; in assay [2], 12.8%; in assay [3], 19.1%; in assay [4], -9.35%; in assay [5], 24.4%; in assay [6], 25.6%.
As to `CC(NC(=O)C(N)CC(=O)O)C(=O)OC12CC3CC(CC(C3)C1)C2` (configuration not stated), the growth inhibition was -55.5% in assay [1]; -62.4% in assay [2]; -22.6% in assay [3]; -0.95% in assay [4]; 12.7% in assay [5]; -10.8% in assay [6].
Consider `CCC(=O)CCN(CC)CC`, for which the growth inhibition in assay [1] was -39.6%; in assay [2], -33.3%; in assay [3], -55.8%; in assay [4], -5%; in assay [5] it was -35.3%; in assay [6] it was -40.4%.
Turning to `COC(=O)c1ccccc1N(C(=O)c1ccccc1)c1ccccc1C`, the growth inhibition in assay [1] was -16.1%; in assay [2], -13.3%; in assay [3], -18.9%; in assay [4], 10.4%; in assay [5] it was -11.3%; in assay [6], -55%.
As to `CC(CCC(=O)O)(CCC(=O)O)[N+](=O)[O-]`, the growth inhibition in assay [1] is 0.85%; in assay [2], -1.1%; in assay [3], 12.2%; in assay [4] it was -6.6%; in assay [5] it was 12.6%; in assay [6], -8.8%.
As to `COC1=CC(=O)C(C(C)=O)=C(O)C1=O`, the growth inhibition is 0.05% in assay [1]; -7.95% in assay [2]; -6.5% in assay [3]; 4.7% in assay [4]; -5.6% in assay [5]; -4.05% in assay [6].
As to `CCOC(=O)/C(C#N)=C/c1c(-c2ccccc2)nn2ccccc12`, the growth inhibition was 42.6% in assay [1]; 26.6% in assay [2]; 28.1% in assay [3]; -2.4% in assay [4]; -7.7% in assay [5]; 20.6% in assay [6].

For the origin of these results see PubChem BioAssay (NCI).
